30 compounds from ChEMBL document CHEMBL1157539, “Thousands of chemical starting points for antimalarial lead identification” (Nature, 2010) can be followed below.

Type in all cases: functional
The subject of experiment [1] is Plasmodium falciparum. Nature of the experiment: GSK_TCMDC: Inhibition of Plasmodium falciparum 3D7 in whole red blood cells, using parasite LDH activity as an index of growth. Test compounds present at 2uM.
Experiment [2] concerns Plasmodium falciparum. Nature of the experiment: GSK_TCMDC: Inhibition of Plasmodium falciparum Dd2 in whole red blood cells, using parasite LDH activity as an index of growth. Test compounds present at 2uM.
The next experiment has as its system HepG2. Nature of the experiment: GSK_TCMDC: Percent inhibition of human HepG2 cell line. Test compounds present at 10uM.

The term Inhibition denotes how much of the control response was suppressed. Regarding `Cc1ccccc1C1CCN(c2ccc(C(=O)NC3CC3)cn2)CC1.O=C(O)C(F)(F)F`, the results for the Inhibition in the experiment on Plasmodium falciparum [1], in the experiment on Plasmodium falciparum [2] and with HepG2 were 95%, 95% and 17%, respectively.
As to `COc1ccc(Nc2nccc(N3CCC(NC(=O)Nc4cc(C)ccc4C)C3)n2)cc1` (stereo not given), the figures for the Inhibition in the experiment with Plasmodium falciparum [1], in the experiment with Plasmodium falciparum [2] and in the experiment on HepG2 were 91%, 37% and 10%, respectively.
With `O=C(NCc1ccccc1)Nc1ccc(-c2ccc(-c3nc4cc(C(F)(F)F)ccc4[nH]3)cc2)cc1`, the Inhibition in the experiment on Plasmodium falciparum [1] was found to be 99%; in the experiment on Plasmodium falciparum [2] it was 23%; in the experiment with HepG2, 40%.
For `Nc1ncc(-c2ccsc2)cc1-c1nc2ccccc2[nH]1`, in that order: 99%, 8% and 33%.
`O=C(Nc1ccc(OC2CCN(Cc3ccccc3)C2)c(Cl)c1)c1ccco1.O=C(O)C(F)(F)F` (stereo not given): the Inhibition worked out at 95% with Plasmodium falciparum [1], 94% with Plasmodium falciparum [2] and 13% in the experiment on HepG2.
As for `Cc1cnc(NCC2CCCCC2)nc1NCC(=O)Nc1ccccc1.O=C(O)C(F)(F)F`, the figures for the Inhibition with Plasmodium falciparum [1], in the experiment on Plasmodium falciparum [2] and with HepG2 were 90%, 51% and 21%, respectively.
In the case of `O=C(NC1CCCCC1)N(Cc1ccc(-c2cccc(CNCc3ccc4c(c3)OCO4)c2)cc1)C1CCN(Cc2ccccc2)CC1.O=C(O)C(F)(F)F`, the Inhibition came out at 100% in the experiment on Plasmodium falciparum [1], 72% in the experiment with Plasmodium falciparum [2] and 23% with HepG2.
For `Cc1ccc(-c2ccc(NC(=O)N3CCc4cc(Br)c(N5CCN(C)CC5)cc43)cc2)cn1`, in that order: 80%, 16% and 86%.
As to `COc1ccccc1CCNc1nc(C)cc(N[C@@H](CC(C)C)C(=O)NCc2cccs2)n1.O=C(O)C(F)(F)F`, the Inhibition with Plasmodium falciparum [1] came to 96%; in the experiment on Plasmodium falciparum [2], 31%; with HepG2, 20%.
Turning to `COc1cc2nc(C)nc(Nc3ccc(Oc4ccccc4)cc3)c2cc1OC.Cl`, the Inhibition in the experiment with Plasmodium falciparum [1] was 100%; in the experiment on Plasmodium falciparum [2] it was 72%; in the experiment on HepG2, 0%.
With `CN1CCC(NCc2cccc(-c3cnc(NCc4ccccc4)nc3)c2)CC1.O=C(O)C(F)(F)F`, the Inhibition was 100% in the experiment with Plasmodium falciparum [1], 67% with Plasmodium falciparum [2] and 12% with HepG2.
For `COc1ccc2nccc([C@@H](O)CN3CCC(NCc4nc5c(C#N)cccc5[nH]4)CC3)c2c1.O=C(O)C(=O)O`, in that order: 96%, 9% and 0%.
For `COc1cc2nc(N3CCC(CNC(=O)c4cc(Br)c(Br)s4)CC3)nc(N)c2cc1OC.O=C(O)C(F)(F)F`, in that order: 100%, 97% and 22%.
For `COc1cccc2[nH]c(NCCCNCc3cc(Br)cc(Br)c3)nc12`, in that order: 88%, 2% and 5%.
As for `CCCCN(CCCC)CCNC(=O)c1cc(OC(F)(F)F)ccc1O`, the results for the Inhibition with Plasmodium falciparum [1], in the experiment on Plasmodium falciparum [2] and in the experiment on HepG2 were 93%, 90% and 8%, respectively.
For `CC(=O)Oc1cc(C)ccc1C1CCN(CCCCNC(=O)c2ccc(-c3ccc(C(F)(F)F)cc3)cc2)CC1`, in that order: 100%, 94% and 54%.
As to `Cc1cccc2nc(-c3ccc(-c4cccc(NC(=O)Nc5ccc(Cl)cc5)c4)s3)[nH]c12`, the Inhibition with Plasmodium falciparum [1] came to 100%; in the experiment on Plasmodium falciparum [2], 52%; in the experiment on HepG2 it was 25%.
For `O=C(CCOc1ccccc1)NCC1CCCO1` (stereo not given), in that order: 92%, 0% and 0%.
For `O=C(NCCCNc1nc2ccccc2[nH]1)c1cccc(OC(F)(F)F)c1`, in that order: 100%, 27% and 12%.
On to `COc1ccc(N2CCN(CCCCNC(=O)c3ccc(NC(=O)c4cc(Cl)cc(Cl)c4)cc3)CC2)c(OC)c1.Cl`, for which the Inhibition in the experiment with Plasmodium falciparum [1] was found to be 100%; in the experiment on Plasmodium falciparum [2], 84%; in the experiment on HepG2, 21%.
For `CCC1(CC)CN(c2ccccc2)c2ccc(O)cc2S(=O)(=O)C1CC(C)C` (stereo not given), in that order: 96%, 89% and 0%.
Take `CN(c1ccccc1C(=O)Nc1ccccc1Oc1ccccc1)S(=O)(=O)c1ccccc1`: the Inhibition turned out to be 90% in the experiment with Plasmodium falciparum [1], 80% with Plasmodium falciparum [2] and 2% with HepG2.
For `Cc1cc(Nc2ccc(C)c(C)c2)n2nc(C)nc2n1`, in that order: 95%, 45% and 10%.
For `CCOc1cc(C)ccc1C1CCN(CCCCNC(=O)c2coc(-c3ccc(Cl)cc3)c2)CC1.Cl`, in that order: 92%, 30% and 34%.
`COC(=O)c1ccc(OCC(O)CO)cc1O` (stereo not given): the Inhibition in the experiment with Plasmodium falciparum [1] turned out to be 100%; in the experiment with Plasmodium falciparum [2] it was 23%; in the experiment on HepG2, 4%.
Turning to `Clc1ccc2nc(-c3cccnc3)[nH]c2c1`, the Inhibition in the experiment on Plasmodium falciparum [1] is on record as 92%; with Plasmodium falciparum [2] it was 97%; in the experiment on HepG2, 0%.
For `COC(=O)c1cccc(NC(=O)NCCNc2ccnc(Nc3ccc(F)cc3)n2)c1`, in that order: 93%, 5% and 10%.
For `CCc1cc(OC)c(C(=O)NC2CCN(C[C@H](O)c3ccnc4ccc(OC)cc34)CC2)cc1Br`, in that order: 98%, 56% and 6%.
For `COc1cc(N)c(Cl)cc1C(=O)NCC1CCN(c2nc(C)cc(C)n2)CC1`, in that order: 96%, 95% and 0%.
Consider `O=C(O)C(F)(F)F.c1ccc(-n2ncc(CNCc3ccc(-c4cccc(-c5nc6ccccc6[nH]5)c4)cc3)n2)cc1`, for which the Inhibition in the experiment on Plasmodium falciparum [1] is reported as 94%; in the experiment on Plasmodium falciparum [2] it was 9%; with HepG2, 21%.
